# Inconclusive results are not listed. The source made the active and inactive calls. Calls follow the shape of the full dose curve.
# Experiment: qHTS assay to identify small molecule agonists of the progesterone receptor (PR) signaling pathway - cell viability counter screen (AID 1346799); also: nearly all actives have a fitted effect of over 45% in size
# Conditions: PR-UAS-bla HEK293T viability, CellTiter-Glo luminescence, 16 h; series mostly up to 92.4 µM; activity change, negative = cytotoxicity: at the top concentration
# Source text: National Center for Advancing Translational Sciences [NCATS]
# NIH Chemical Genomics Center [NCGC]
# U.S. Environmental Protection Agency [EPA]
# National Institutes of Environmental Health Sciences [NIEHS]
# National Toxicology Program [NTP]
# U.S. Food and Drug Administration [FDA]
# Progesterone receptor (PR), a nuclear hormone receptor, plays an important role in development, metabolic homeostasis and reproduction. It is activated by the steroid hormone progesterone. Endocrine disrupting chemicals (EDCs) and their interactions with steroid hormone receptors like PR causes disruption of normal endocrine function. To identify the compounds that stimulate PR signaling, a PR-UAS-bla GripTite cell line i.e. PR-UAS-bla HEK293T (Invitrogen, Carlsbad, CA, USA) containing a beta-lactamase reporter gene under the control of an UAS response element was used to screen Tox21 10K compound library. The cytotoxicity of the Tox21 compound library against the PR-bla cell line was tested in parallel by measuring the cell viability using CellTiter-Glo assay in the same wells.
# Tox21 Assay Protocol Summary:
# PR-UAS-bla HEK293T cells were dispensed at 3,000 cells/5 uL of assay medium containing 2% charcoal stripped FBS per well into black wall/clear-bottom 1536-well plates using a Multidrop Combi (ThermoFisher Scientific, Waltham, MA) dispenser. After the assay plates were incubated at a 37C and 5% CO2 for 6 hr, 23 nL of compounds dissolved in DMSO, positive controls or DMSO only was transferred to the assay plate by a Pintool station (Kalypsys, San Diego, CA). The plates were incubated at 37C and 5% CO2 for 16 hr. Then 1 uL of LiveBLAzer B/G FRET substrate was added using a Flying Reagent Dispenser (FRD, Aurora Discovery, San Diego, CA), the plates were incubated at room temperature for 2 hours, and fluorescence intensity was measured by an Envision plate reader (PerkinElmer, Shelton, CT). For cell viability readout that measures cytotoxicity, 4 uL/well of CellTiter-Glo reagent was added into the assay plates using a FRD. After 30 min incubation at room temperature, the luminescence intensity in the plates was measured using a ViewLux (PerkinElmer) plate reader.
# % is scaled to controls: 0 for no effect and ±100 for the full control effect; potency is read from the fitted curve at half-maximal effect.
Compound,"activity change, negative = cytotoxicity",Potency
COc1ccc(-n2nc(C(F)F)cc2-c2ccc(S(C)=O)cc2)cc1 (stereo not given),18.5% (inactive),
CCN(CC)CCOc1ccccc1C(=O)CCc1ccccc1,,9.44 µM (active)
Nc1ccc(NC(=O)c2ccc(N)cc2)cc1,,54.5 µM (active)
O=C(NC(Cc1cc(=O)[nH]c2ccccc12)C(=O)O)c1ccc(Cl)cc1 (stereo not given),-7.18% [at 42.5 µM] (inactive),
CC(C)OC(=O)c1ccccc1C(=O)OC(C)C,,43.3 µM (active)
C/C(C=O)=C\c1ccccc1,-0.723% (inactive),
CCN(Cc1cccc(S(=O)(=O)O)c1)c1ccc(C(=C2C=CC(=[N+](CC)Cc3cccc(S(=O)(=O)O)c3)C=C2)c2ccc(O)cc2S(=O)(=O)[O-])cc1,-1.07% [at 42.5 µM] (inactive),
O=C1[C@@H]2[C@H]3CC[C@H](C3)[C@@H]2C(=O)N1CCCCN1CCN(c2ncccn2)CC1,7.09% [at 42.5 µM] (inactive),
C1CCCCC1,-4.61% (inactive),
CCOC(=O)N1CCC(Nc2ccc(Cl)cc2N)CC1,20.1% [at 42.5 µM] (inactive),
COc1ccc(-c2cc(C(F)F)nn2-c2ccc(S(N)(=O)=O)cc2)cc1F,32.3% [at 42.5 µM] (inactive),
CC(=O)OCC(=O)[C@@]1(OC(C)=O)[C@@H](C)C[C@H]2[C@@H]3C[C@H](F)C4=CC(=O)C=C[C@]4(C)[C@@]3(F)[C@@H](O)C[C@@]21C,0.182% [at 42.5 µM] (inactive),
CC(C)CC(O)CC(C)C,3.59% (inactive),
Cc1ccc2nc(N)[nH]c(=O)c2c1Sc1ccncc1,11.3% [at 42.5 µM] (inactive),
CCCC(=O)OC(=O)CCC,-11.7% (inactive),
CC(=O)c1ccc[nH]1,-3.98% (inactive),
CS(=O)(=O)c1ccc([C@@H](C[C@H]2CCC(=O)C2)C(=O)Nc2cnccn2)cc1Cl,8.19% (inactive),
CC(O)Cn1cnc2c1c(=O)n(C)c(=O)n2C (stereo not given),-0.923% [at 42.5 µM] (inactive),
Nc1ccc(N=Nc2ccc(N)cc2)cc1,15.7% [at 42.5 µM] (inactive),
CC(=O)C(=O)CC(C)C,-3.21% (inactive),

Compound,"activity change, negative = cytotoxicity",Potency
CCCCCCCC(=O)OCCCCCC,-7.36% (inactive),
CCN(CC)c1cccc(O)c1,-3.05% (inactive),
CCN(Cc1cccc(S(=O)(=O)O)c1)c1ccc(C(=C2C=CC(=[N+](CC)Cc3cccc(S(=O)(=O)O)c3)C=C2)c2ccccc2S(=O)(=O)[O-])cc1,,13.7 µM (active)
CC(C)COC(=O)COc1cc(Cl)c(Cl)cc1Cl,0.17% (inactive),
CNc1c2c(nn1C)CCCC2,-24% [at 42.5 µM] (inactive),
CCC(Cl)CC(Cl)C(Cl)C(Cl)C(Cl)C(C)Cl (stereo not given),9.92% [at 19 µM] (inactive),
O=C(CCS)OCC(COC(=O)CCS)(COC(=O)CCS)COC(=O)CCS,-1.78% (inactive),
O=C1c2ccccc2C(=O)c2c(O)ccc(O)c21,-1.09% (inactive),
CC(C)(C)CCCCCCOC(=O)c1ccccc1C(=O)OCCCCCCC(C)(C)C,-1.72% (inactive),
CC1CCC(C(C)CS)CC1S (stereo not given),6.46% (inactive),
O=S(=O)(Cl)c1c(Cl)cccc1Cl,5.89% (inactive),
CC(=O)Oc1cccc(O)c1,3.75% [at 42.5 µM] (inactive),
O=C(O)c1ccc(O)cc1O,-14.2% (inactive),
O=C(Nc1ccc(C(=O)O)c(O)c1)c1ccccc1,-3.25% [at 42.5 µM] (inactive),
CCCCCCC(CO)CCCC (stereo not given),14.9% (inactive),
OCC(CO)n1cnc(-c2ccc(F)cc2)c1-c1ccnc(Oc2ccccc2)n1,-2.77% (inactive),
Nc1ccc(S(=O)(=O)NCc2ccccc2)cc1,3.01% [at 42.5 µM] (inactive),
CC(C)c1ccc(C(=O)N=C(N)N)cc1S(C)(=O)=O,-3.07% [at 42.5 µM] (inactive),
O=C1CC[C@@H](C(=O)O)N1,-3.32% [at 42.5 µM] (inactive),
CC(C)c1ccc(C#N)cc1,-7.39% (inactive),

# Reference: PubChem BioAssay (Tox21)
